{
  "source": "PubChem BioAssay (NCATS)",
  "note": "Records with an inconclusive call do not appear. Where a call stands in place of a potency, no number is given. The source made the active and inactive calls. Calls come from the whole dose curve; as a rule, active = well fitted inhibition curve with a large enough effect; inconclusive = small, poorly fitted or top-dose-only effect, or effect the other way; inactive = flat fitted curve, though single readings scatter. Potency is the fitted concentration of half-maximal effect.",
  "data": [
    {"biological_target": "ATPase family AAA domain-containing protein 5 (Homo sapiens) (UniProt Q96QE3)", "sequence (Q96QE3 whole entry, looked up, the tested form may be a part)": "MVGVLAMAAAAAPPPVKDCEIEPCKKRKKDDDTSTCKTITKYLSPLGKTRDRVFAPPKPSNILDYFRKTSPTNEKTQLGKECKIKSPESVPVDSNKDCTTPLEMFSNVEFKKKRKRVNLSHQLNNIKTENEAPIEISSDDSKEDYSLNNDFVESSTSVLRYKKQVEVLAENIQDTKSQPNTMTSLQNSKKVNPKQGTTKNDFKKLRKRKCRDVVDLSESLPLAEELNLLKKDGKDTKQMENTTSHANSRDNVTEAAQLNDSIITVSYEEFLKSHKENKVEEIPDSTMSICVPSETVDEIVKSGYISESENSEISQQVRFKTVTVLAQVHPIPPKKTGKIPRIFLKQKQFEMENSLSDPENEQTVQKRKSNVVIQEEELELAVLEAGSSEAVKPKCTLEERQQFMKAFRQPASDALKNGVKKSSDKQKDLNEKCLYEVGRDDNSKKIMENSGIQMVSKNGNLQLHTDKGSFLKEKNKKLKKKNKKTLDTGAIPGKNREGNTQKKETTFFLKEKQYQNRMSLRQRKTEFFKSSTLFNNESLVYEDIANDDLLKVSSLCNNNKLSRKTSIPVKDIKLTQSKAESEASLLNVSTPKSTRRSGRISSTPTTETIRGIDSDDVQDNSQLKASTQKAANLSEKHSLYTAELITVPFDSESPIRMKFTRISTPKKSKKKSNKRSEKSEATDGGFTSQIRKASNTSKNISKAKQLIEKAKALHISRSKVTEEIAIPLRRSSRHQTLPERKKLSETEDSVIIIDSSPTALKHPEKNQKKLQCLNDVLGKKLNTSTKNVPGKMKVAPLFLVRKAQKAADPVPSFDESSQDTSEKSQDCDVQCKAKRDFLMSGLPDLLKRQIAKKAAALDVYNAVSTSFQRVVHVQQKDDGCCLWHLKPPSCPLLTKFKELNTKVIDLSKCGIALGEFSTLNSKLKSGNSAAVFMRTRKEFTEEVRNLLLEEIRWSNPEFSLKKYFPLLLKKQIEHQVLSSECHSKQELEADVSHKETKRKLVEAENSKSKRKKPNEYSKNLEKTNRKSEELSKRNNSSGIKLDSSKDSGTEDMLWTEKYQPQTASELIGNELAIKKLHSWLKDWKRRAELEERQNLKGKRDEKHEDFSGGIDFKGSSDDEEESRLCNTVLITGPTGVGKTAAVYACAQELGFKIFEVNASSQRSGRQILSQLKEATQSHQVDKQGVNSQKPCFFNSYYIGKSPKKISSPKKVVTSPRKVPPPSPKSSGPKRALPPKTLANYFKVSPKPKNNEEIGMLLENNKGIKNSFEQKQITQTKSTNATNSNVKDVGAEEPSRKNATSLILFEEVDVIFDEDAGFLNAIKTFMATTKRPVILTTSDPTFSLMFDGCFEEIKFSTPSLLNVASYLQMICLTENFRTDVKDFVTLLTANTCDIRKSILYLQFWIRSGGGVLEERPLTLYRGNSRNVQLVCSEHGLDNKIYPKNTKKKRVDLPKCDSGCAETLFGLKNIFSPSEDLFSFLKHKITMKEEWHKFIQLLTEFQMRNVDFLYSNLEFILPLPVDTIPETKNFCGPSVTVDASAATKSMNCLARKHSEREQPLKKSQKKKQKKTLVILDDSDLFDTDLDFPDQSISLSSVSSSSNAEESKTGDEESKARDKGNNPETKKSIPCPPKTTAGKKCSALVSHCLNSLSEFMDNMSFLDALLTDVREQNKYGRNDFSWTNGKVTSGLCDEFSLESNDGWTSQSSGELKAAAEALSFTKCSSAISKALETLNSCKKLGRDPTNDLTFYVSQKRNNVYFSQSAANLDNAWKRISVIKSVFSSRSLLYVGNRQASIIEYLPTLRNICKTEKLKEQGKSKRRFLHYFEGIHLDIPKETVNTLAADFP", "experiment": "Validation screen for small molecules that inhibit ELG1-dependent DNA repair in human embryonic kidney (HEK293T) cells expressing luciferase-tagged ELG1 (AID 493107); note: nearly all actives have a fitted effect of over 70% in size", "conditions": "HEK293T ELG1-luciferase level, luminescence, 5-fluorouridine co-treatment, 16 h; series mostly up to 46.1 µM", "from_the_text": "NIH Molecular Libraries Probe Production Network [MLPCN]\nNIH Chemical Genomics Center [NCGC]\nAssay Provider: Kyungjae Myung, NHGRI, NIH\nKeywords: MLPCN, qHTS, NCGC, genotoxicity, cancer\nCancer cells divide rapidly compared to normal cells in the body. During cell division, cancer cells need to duplicate their genome by DNA replication. The failure of genome duplication leads to cancer cells' death. Therefore, inhibitors of DNA replication could specifically kill cancer cells. Based on this concept, many chemotherapeutic agents were developed and have been used to treat cancer patients. However, there are a limited number of agents available in the clinical setting, and some of those that do exist have low efficacy and severe side effects. Therefore, if we can find the compounds that effectively block DNA replication either by directly damaging DNA or by inhibiting other cellular mechanisms, the options for cancer treatment will be broadened. With this in mind, we developed a quantitative high-throughput ELG1-luciferase reporter gene assay. Small molecules that specifically block ELG1 function in response to DNA damage can be identified by monitoring the suppression of luciferase activity. Since ELG1 defines a pathway for repairing DNA damage, agents blocking ELG1 function can be used to sensitize cancer cells to chemotherapeutic agents whose mechanism of action involves the induction of DNA damage.\nFor genotoxicity screening, 2,000 cells in 4 uL/well were dispensed into white, solid-bottom 1536-well plates using a solenoid-based dispenser. Following transfer of 1 uL 5-Fluorouridine and 23 nL compound or DMSO vehicle by a pin tool, the plates were incubated 16 hr at 37 °C and 5% CO2. 5 ul ONE-Glo (Promega) was then added to each plate and following a 30 min incubation at room temperature, luciferase activity was quantified on a ViewLux CCD-based plate reader.", "values": [
      {"compound": "N#CC(C#N)=C(N)/C(C#N)=C/c1ccc(O)cc1", "Potency": "inactive"},
      {"compound": "CN1CCC2(CCN3CCc4c(oc5ccccc45)C3C2)N(C)C1=O", "note": "(stereo not given)", "Potency": "inactive"},
      {"compound": "C[C@@]1(C2CCCC2)Cc2cc(OCC(=O)O)c(Cl)c(Cl)c2C1=O", "Potency": "inactive"},
      {"compound": "Cc1cc2c(cc1Cl)N(C(=O)Nc1ccnc3ccccc13)CC2", "Potency": "inactive"},
      {"compound": "CC(=O)NNC(=O)N1Cc2ccccc2Oc2ccc(Cl)cc21", "Potency": "inactive"},
      {"compound": "C[C@H](O)C(=O)C1=Nc2c(nc(N)[nH]c2=O)NC1", "Potency": "inactive"},
      {"compound": "Nc1ncnc2c1nc(Br)n2C1OC2COP(=O)(O)O[C@@H]2C1O", "note": "(stereo not given in full)", "Potency": "inactive"},
      {"compound": "O=C(O)c1cccnc1C(=O)O", "Potency": "inactive"},
      {"compound": "NC1(C(=O)O)CCc2cc(C(=O)O)ccc21", "note": "(stereo not given)", "Potency": "inactive"},
      {"compound": "CC1CCN(CC[C@H]2CCCN2S(=O)(=O)c2cccc(O)c2)CC1", "Potency": "inactive"},
      {"compound": "C=CCNc1ncnc2ccc(Br)cc12", "Potency": "7.3 µM (active)"},
      {"compound": "COc1ccc(CCN(C)CCc2ccc(OC)c(OC)c2)cc1OC", "Potency": "inactive"},
      {"compound": "CN(CC[C@@H](Oc1ccc(C(F)(F)F)cc1)c1ccccc1)CC(=O)O", "Potency": "inactive"},
      {"compound": "NC(=O)c1cc[n+](CC2=C(C(=O)O)N3C(=O)[C@@H](NC(=O)[C@@H](c4ccccc4)S(=O)(=O)[O-])[C@H]3SC2)cc1", "Potency": "inactive"},
      {"compound": "O=C1C2C=CC=CC2=NC(=S)N1CCN1CCC(=C(c2ccc(F)cc2)c2ccc(F)cc2)CC1", "note": "(stereo not given)", "Potency": "inactive"},
      {"compound": "NCCNS(=O)(=O)c1cccc2c(Cl)cccc12", "Potency": "inactive"},
      {"compound": "O=C(O)c1cc2cc(F)ccc2[nH]1", "Potency": "inactive"},
      {"compound": "N#C/C(=C\\c1ccc(O)c(O)c1)C(=O)NCCc1ccccc1", "Potency": "inactive"},
      {"compound": "C#CCn1c(=O)c2c(ncn2C)n(C)c1=O", "Potency": "inactive"},
      {"compound": "O=C(O)C1=CCCN(CCON=C(c2ccccc2)c2ccccc2)C1", "Potency": "inactive"},
      {"compound": "CCN(c1nc(N)c(C(=O)N=C(N)N)nc1Cl)C(C)C", "Potency": "inactive"},
      {"compound": "O=C(O)Cc1c[nH]c2ccc(O)cc12", "Potency": "inactive"},
      {"compound": "CC(=O)NCCc1c[nH]c2ccc(O)cc12", "Potency": "inactive"},
      {"compound": "CC1=C(C(=O)O)N2C(=O)[C@@H](NC(=O)C(N)C3=CCC=CC3)[C@H]2SC1", "note": "(stereo not given in full)", "Potency": "inactive"},
      {"compound": "CC(=O)SC1CC2=CC(=O)CC[C@]2(C)C2CC[C@@]3(C)C(CC[C@@]34CCC(=O)O4)C12", "note": "(stereo not given in full)", "Potency": "7.3 µM (active)"},
      {"compound": "COc1cc(CNC(=O)CCCCCCC(C)C)ccc1O", "Potency": "inactive"},
      {"compound": "CC[N+](CC)(CC)CC(=O)Nc1c(C)cccc1C", "Potency": "inactive"},
      {"compound": "COc1ccc(-c2cc3ncc(C)n3c(Nc3ncccc3C(N)=O)n2)cc1OC", "Potency": "1.03 µM (active)"},
      {"compound": "C=C1C[C@@]23CC[C@H]4[C@@](C)(CCC[C@@]4(C)C(=O)O)[C@@H]2CC[C@]1(O)C3", "Potency": "inactive"},
      {"compound": "NCC(O)C1CCCCCCC1", "note": "(stereo not given)", "Potency": "inactive"},
      {"compound": "COCc1nc2c([nH]1)c(=O)n(C)c(=O)n2CC(C)C", "Potency": "inactive"},
      {"compound": "c1ccc(C(NCCNC(c2ccccc2)c2ccccc2)c2ccccc2)cc1", "Potency": "inactive"},
      {"compound": "Cc1nc(N=Nc2ccc(S(=O)(=O)O)cc2S(=O)(=O)O)c(COP(=O)(O)O)c(C=O)c1O", "Potency": "inactive"},
      {"compound": "COc1ccc(NC(=O)c2ccc(-c3ccc(-c4noc(C)n4)cc3C)cc2)cc1N1CCN(C)CC1", "Potency": "20.6 µM (active)"},
      {"compound": "Oc1ccc(/C=C/c2ccc(/C=C/c3ccc(O)cc3)c(Br)c2)cc1", "Potency": "inactive"},
      {"compound": "O=C(O)Cc1ccc(O)c(O)c1", "Potency": "inactive"},
      {"compound": "COc1ccccc1N1CCN(CCCCN2C(=O)c3ccccc3C2=O)CC1", "Potency": "inactive"},
      {"compound": "S=C(S)N1CCCC1", "Potency": "inactive"},
      {"compound": "CCCCCCCCCC[Si](C)(C)CCC(=O)NC(Cc1ccc(C)cc1)c1ccccc1", "note": "(stereo not given)", "Potency": "inactive"},
      {"compound": "NCCCNCCCCNCCCN", "Potency": "inactive"}
    ]}
  ]
}
